Screening results as filed in PubChem BioAssay.
C diff HTS: blocks growth of Clostridium difficile | growth activity, negative = inhibition, % at 16 µg/mL (by protocol) | Clostridium difficile clinical isolate growth, OD600, 24 h; stronger effect = lower value | actives 0.25% (n = 86,000) | AID 1259249;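 active = mean growth activity at or below -80% and every replicate also at or below -80%; inconclusive = mean at or below -80% but some replicate above -80%; inactive = mean growth activity above -80%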;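 also: 0% = DMSO wells and -100% = levofloxacin 16 µg/mL wells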
T cruzi growth-1: blocks T. cruzi growth in NIH3T3 culture | T. cruzi beta-gal in NIH3T3, GalScreen luminescence, 90 h | actives 5.9% (n = 77,000) | inhibition, % at 8.34 µM | AID 624255;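 active = mean inhibition above about 93%, with at least 55% of replicates each passing it, limit read from the data, passing the limit was not always enough; inconclusive = only one of those two conditions holds; inactive = neither condition holds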
Pf Dd2 inh: blocks growth of Plasmodium falciparum Dd2 parasites. P. falciparum Dd2 growth, SYBR Green, 72 h; stronger effect = lower value. activity change, % at 10 µM. actives 2.3% (n = 94,000). AID 1159554; in the data active = activity change below about -80%; inconclusive = no clear call, values can overlap the other calls
T cruzi growth-2: Trypanosoma cruzi proliferation inhibition. shares compounds with T cruzi growth-1. T. cruzi beta-gal in NIH3T3, GalScreen luminescence, 90 h. inhibition, % at 8.35 µM. actives 72% (n = 5,600). AID 651739;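 active = mean replicate inhibition above about 95% and at least 55% of replicates individually reaching it, limit read from the data; inconclusive = only one of the two criteria is met; inactive = neither criterion is met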
T cruzi growth-3: blocks T. cruzi growth in NIH3T3 host cells | inhibition, % at 2.09 µM | shares compounds with T cruzi growth-1 | actives 21% (n = 5,600) | T. cruzi beta-gal in NIH3T3, GalScreen luminescence, 90 h;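 active = mean inhibition above about 95%, with at least 55% of replicates also reaching it, limit read from the data; inconclusive = meets just one of the two conditions; inactive = meets neither condition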;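 also: plate controls were neutral control median for no effect and positive control median for full effect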
NIH3T3 tox: kills mouse NIH/3T3 fibroblasts; shares compounds with T cruzi growth-1; NIH/3T3 viability, CellTiter-Glo ATP luminescence, 90 h; cytotoxicity (signal decrease), % at 8.35 µM; actives 14% (n = 5,600); AID 651742;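 active = mean signal decrease across replicates above about 35% based on untreated-well scatter, with enough replicates individually passing, limit read from the data; inconclusive = no rule stated though some were filed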;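 also: 0% = median of neutral control wells and 100% = median of positive control wells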
NIH3T3 tox 2: kills mouse NIH/3T3 fibroblasts; shares compounds with T cruzi growth-1; NIH/3T3 viability, CellTiter-Glo ATP luminescence, 90 h; inhibition, % at 24.9 µM; actives 56% (n = 5,600);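 active = mean loss of cell viability signal at or above a set limit, and enough replicates individually reaching it; inconclusive = meets only the mean limit or only the replicate share; inactive = meets neither condition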;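 also: 0% = median of neutral control wells and 100% = median of positive control wells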
* hit, by the source's call; ? = inconclusive; nt = no result shown. Most compounds without a hit are left out; they make up all but 6.8% or so of the library.

SMILES | C diff HTS | T cruzi growth-1 | Pf Dd2 inh | T cruzi growth-2 | T cruzi growth-3 | NIH3T3 tox | NIH3T3 tox 2
COCC(=O)N1[C@H](C#N)[C@H](c2ccccc2-c2cccc(C)c2)[C@H]1CO | 7 | nt | 39 | nt | nt | nt | nt
N#Cc1cccc(-c2ccc3c(c2)[C@@H]2[C@@H](CCN2C(=O)c2ccncc2)[C@@H](CO)N3)c1 | -3 | 103* | -61 | 97* | 8 | 3 | 8
O=C(NCC[C@H]1CC[C@@H](NC(=O)C2CCCCC2)[C@@H](CO)O1)Nc1ccc(Cl)cc1 | nt | -1 | 3 | nt | nt | nt | nt
CCC(=O)N1CC[C@H]2[C@H](CO)Nc3ccc(C#Cc4ccc(OC)cc4)cc3[C@H]21 | 7 | nt | -71 | nt | nt | nt | nt
Cc1cccc(-c2ccc([C@H]3[C@H](CO)N4CCCCN(Cc5cncnc5)C[C@@H]34)cc2)c1 | 1 | 103* | 7 | 100* | 75 | 9 | 11
Cc1ccc(S(=O)(=O)N2C[C@@H](O)COC[C@H]3O[C@@H](CC(=O)N[C@H]4CCN(Cc5ccccc5)C4)CC[C@@H]32)cc1 | nt | 99* | -32 | 106* | 81 | 11 | 14
Cc1noc(C)c1S(=O)(=O)N(C)C[C@@H]1OCCCC[C@H](C)Oc2ccc(NS(=O)(=O)c3cccs3)cc2C(=O)N([C@H](C)CO)C[C@@H]1C | 0 | nt | -30 | nt | nt | nt | nt
C[C@@H]1CN([C@@H](C)CO)C(=O)c2ccccc2-c2ccccc2CO[C@H]1CN(C)C(=O)Nc1ccnc(N2CCOCC2)c1 | -11 | 109* | -12 | 102* | 92 | 6 | 11
C[C@H](CO)N1C[C@H](C)[C@@H](CN(C)S(=O)(=O)c2cn(C)cn2)Oc2ncc(C3=CCCC3)cc2C1=O | 1 | 66 | -2 | nt | nt | nt | nt
C[C@H]1CN([C@@H](C)CO)S(=O)(=O)c2ccc(C#Cc3ccccc3)cc2O[C@H]1CN(C)C | 11 | 80 | -71 | nt | nt | nt | nt
C[C@@H]1CN([C@@H](C)CO)C(=O)c2cccc(NC(=O)Nc3ccc(C(F)(F)F)cc3)c2O[C@@H]1CN(C)Cc1ccc(-c2ccccc2)cc1 | 41 | ? | -79 | 93 | 114* | 92* | 104*
C[C@@H]1CN([C@H](C)CO)C(=O)c2ccccc2-c2ccccc2CO[C@@H]1CN(C)Cc1ccc(Cl)c(Cl)c1 | 4 | nt | ? | nt | nt | nt | nt
C[C@@H]1CCCCO[C@@H](CN(C)C(=O)Nc2ccccc2)[C@H](C)CN([C@@H](C)CO)C(=O)c2cc(NC(=O)Nc3ccc(F)cc3)ccc2O1 | nt | 97* | 22 | 114* | 58 | -16 | -20
C[C@@H]1CN([C@H](C)CO)C(=O)c2cccc(NC(=O)c3nc4ccccc4s3)c2O[C@@H]1CN(C)C(=O)Nc1ccc2c(c1)OCO2 | nt | 71 | -57 | nt | nt | nt | nt
COc1cccc(-c2ccc([C@H]3[C@H]4CN(CC5CCOCC5)CCCCN4[C@H]3CO)cc2)c1 | 1 | 104* | -15 | 74 | 23 | 3 | 58*
CCCNC(=O)N1C[C@H](C)[C@@H](OC)CN(C)C(=O)c2ccc(NC(C)=O)cc2OC[C@@H]1C | -6 | nt | 6 | nt | nt | nt | nt
OC[C@@H]1[C@H](c2ccc(C#CC3(O)CCCC3)cc2)[C@H]2CN(Cc3cccnc3)CCCCN12 | 0 | 120* | -8 | 107* | 92 | 31 | 32*
COc1cccc(S(=O)(=O)N[C@H]2CC[C@H](CCn3cc(-c4ccccc4)nn3)O[C@@H]2CO)c1 | -7 | -21 | 21 | nt | nt | nt | nt
C[C@H]1CN([C@@H](C)CO)S(=O)(=O)c2ccc(C#CCN(C)C)cc2O[C@@H]1CN(C)C(=O)C1CCCCC1 | -2 | nt | -34 | nt | nt | nt | nt
Cc1ccc(S(=O)(=O)N(C)C[C@H]2OCCCC[C@@H](C)Oc3ccc(NC(=O)Nc4ccccc4)cc3C(=O)N([C@@H](C)CO)C[C@@H]2C)cc1 | 1 | 109* | -83* | 109* | 63 | 18 | 35*
CCCNC(=O)N[C@H]1CC[C@@H](CC(=O)NC2CCC2)O[C@H]1CO | nt | -51 | -4 | nt | nt | nt | nt
O=C(Nc1ccc(F)cc1)N1CCCCN2[C@H](CO)[C@@H](c3ccc(-c4cccc(F)c4)cc3)[C@@H]2C1 | 61 | 84 | -7 | nt | nt | nt | nt
C[C@@H]1CN([C@@H](C)CO)C(=O)c2cccc(NC(=O)c3cnccn3)c2O[C@@H]1CN(C)C(=O)Nc1ccc(C(F)(F)F)cc1 | -3 | 22 | -52 | nt | nt | nt | nt
O=C(Cc1ccncc1)N1CC[C@@H]2[C@H]1c1cc(-c3ccccc3F)ccc1N[C@@H]2CO | -2 | 118* | -60 | 99* | 27 | -7 | 11
C[C@H](CO)N1C[C@H](C)[C@@H](CN(C)C(=O)C2CCCCC2)Oc2ncc(C#CCc3ccccc3)cc2C1=O | 16 | ? | -77 | 94 | -19 | 17 | 106*
SMILES | C diff HTS | T cruzi growth-1 | Pf Dd2 inh | T cruzi growth-2 | T cruzi growth-3 | NIH3T3 tox | NIH3T3 tox 2
COc1ccc(NC(=O)N(C)C[C@H]2Oc3cc(-c4ccncc4)ccc3S(=O)(=O)N([C@H](C)CO)C[C@@H]2C)cc1 | 0 | 63 | -17 | nt | nt | nt | nt
O=C(C[C@H]1C=C[C@@H](NS(=O)(=O)c2ccc(F)cc2)[C@@H](CO)O1)NCc1ccncn1 | nt | -23 | 26 | nt | nt | nt | nt
Cc1noc(C)c1NC(=O)Nc1cccc2c1O[C@H](CN(C)C)[C@@H](C)CN([C@H](C)CO)C2=O | -2 | nt | 24 | nt | nt | nt | nt
COc1ccccc1CNC(=O)C[C@H]1CC[C@@H]2[C@H](COC[C@H](O)CN2Cc2cccc(-c3ccncc3)c2)O1 | -5 | 121* | nt | 102* | 94 | 24 | 25*
COc1ccc(S(=O)(=O)N[C@H]2CC[C@H](CC(=O)NCCc3ccncc3)O[C@H]2CO)cc1 | -1 | 14 | -20 | nt | nt | nt | nt
O=C(c1ccncc1)N1CCCCN2[C@H](CO)[C@H](c3ccc(C#Cc4ccccn4)cc3)[C@@H]2C1 | 2 | 33 | -7 | nt | nt | nt | nt
N#C[C@@H]1[C@H](c2ccc(C#Cc3ccccc3F)cc2)[C@@H](CO)N1C(=O)C1CCCC1 | 26 | nt | -59 | nt | nt | nt | nt
COCC#Cc1ccc(CC[C@H]2O[C@H]3CC[C@H](CO)O[C@H]3C[C@H]2n2cc(C(C)(C)O)nn2)cc1 | 10 | nt | 4 | nt | nt | nt | nt
COc1ccc2c3c([nH]c2c1)[C@@H](CO)N(Cc1ccc(Cl)cc1)CC31CCN(Cc2ccccc2)CC1 | 25 | nt | -80 | nt | nt | nt | nt
C[C@H](CO)N1C[C@H](C)[C@H](CN(C)Cc2ccc3c(c2)OCO3)OCCCC[C@H](C)Oc2ccc(N(C)C)cc2C1=O | 3 | 72 | -2 | nt | nt | nt | nt
